Data taken from ChEMBL document CHEMBL1961873, “Compounds: GSK PKIS; Assays: Nanosyn kinase panel” (2012).

Key:
[1] = biological target: Ribosomal protein S6 kinase alpha-6 (Homo sapiens) (UniProt Q9UK32); conditions: at 1 µM;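 further: each value is a mean inhibition of RSK4 from a GSK PKIS panel screen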
[2] = biological target: T1, Serine/threonine-protein kinase Sgk1 (Homo sapiens) (UniProt O00141); conditions: at 0.1 µM
T1 sequence (whole entry): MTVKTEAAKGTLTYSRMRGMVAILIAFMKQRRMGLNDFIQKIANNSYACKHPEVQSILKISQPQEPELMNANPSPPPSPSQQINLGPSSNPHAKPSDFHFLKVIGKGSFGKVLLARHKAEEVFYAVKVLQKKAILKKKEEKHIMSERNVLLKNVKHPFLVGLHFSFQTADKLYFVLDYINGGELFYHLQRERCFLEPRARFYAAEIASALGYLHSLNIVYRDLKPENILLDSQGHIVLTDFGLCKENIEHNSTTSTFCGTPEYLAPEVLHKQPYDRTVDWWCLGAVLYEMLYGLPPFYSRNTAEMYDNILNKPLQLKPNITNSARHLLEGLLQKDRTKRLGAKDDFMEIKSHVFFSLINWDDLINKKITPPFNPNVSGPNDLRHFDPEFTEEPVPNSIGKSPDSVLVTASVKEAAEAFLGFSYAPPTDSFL

[3] = biological target: T1, Serine/threonine-protein kinase Sgk1 (Homo sapiens); conditions: at 1 µM
[4] = biological target: T2, Serine/threonine-protein kinase Sgk2 (Homo sapiens) (UniProt Q9HBY8); conditions: at 0.1 µM
T2 sequence (whole entry): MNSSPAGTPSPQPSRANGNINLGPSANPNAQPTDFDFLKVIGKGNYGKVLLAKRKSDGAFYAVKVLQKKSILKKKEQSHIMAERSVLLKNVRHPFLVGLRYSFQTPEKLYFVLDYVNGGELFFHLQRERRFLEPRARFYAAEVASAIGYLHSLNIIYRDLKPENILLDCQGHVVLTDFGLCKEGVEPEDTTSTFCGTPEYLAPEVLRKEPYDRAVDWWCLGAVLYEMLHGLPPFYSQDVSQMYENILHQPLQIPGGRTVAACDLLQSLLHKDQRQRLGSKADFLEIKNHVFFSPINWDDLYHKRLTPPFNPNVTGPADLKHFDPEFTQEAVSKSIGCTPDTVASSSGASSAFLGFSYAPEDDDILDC

[5] = biological target: T2, Serine/threonine-protein kinase Sgk2 (Homo sapiens); conditions: at 1 µM
[6] = biological target: T3, Serine/threonine-protein kinase Sgk3 (Homo sapiens) (UniProt Q96BR1); conditions: at 0.1 µM
T3 sequence (whole entry): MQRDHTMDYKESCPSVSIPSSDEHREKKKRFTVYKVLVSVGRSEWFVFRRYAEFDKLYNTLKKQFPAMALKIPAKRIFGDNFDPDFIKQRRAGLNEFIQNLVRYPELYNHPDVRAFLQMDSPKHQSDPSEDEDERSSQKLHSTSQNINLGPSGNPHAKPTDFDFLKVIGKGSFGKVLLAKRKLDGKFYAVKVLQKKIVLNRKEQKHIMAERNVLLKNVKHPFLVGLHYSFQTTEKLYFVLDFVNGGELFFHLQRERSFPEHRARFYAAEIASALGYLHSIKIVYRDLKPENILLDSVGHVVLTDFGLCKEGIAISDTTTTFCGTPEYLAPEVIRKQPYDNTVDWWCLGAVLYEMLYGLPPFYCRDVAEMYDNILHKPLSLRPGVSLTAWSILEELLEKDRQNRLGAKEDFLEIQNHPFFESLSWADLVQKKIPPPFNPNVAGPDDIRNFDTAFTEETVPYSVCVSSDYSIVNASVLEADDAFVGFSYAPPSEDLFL

[7] = biological target: T3, Serine/threonine-protein kinase Sgk3 (Homo sapiens); conditions: at 1 µM
[8] = biological target: 5'-AMP-activated protein kinase catalytic subunit alpha-1 (Homo sapiens) (UniProt Q13131); conditions: at 0.1 µM
Sequence of 5'-AMP-activated protein kinase catalytic subunit alpha-1 (Homo sapiens) (Q13131 whole entry, looked up): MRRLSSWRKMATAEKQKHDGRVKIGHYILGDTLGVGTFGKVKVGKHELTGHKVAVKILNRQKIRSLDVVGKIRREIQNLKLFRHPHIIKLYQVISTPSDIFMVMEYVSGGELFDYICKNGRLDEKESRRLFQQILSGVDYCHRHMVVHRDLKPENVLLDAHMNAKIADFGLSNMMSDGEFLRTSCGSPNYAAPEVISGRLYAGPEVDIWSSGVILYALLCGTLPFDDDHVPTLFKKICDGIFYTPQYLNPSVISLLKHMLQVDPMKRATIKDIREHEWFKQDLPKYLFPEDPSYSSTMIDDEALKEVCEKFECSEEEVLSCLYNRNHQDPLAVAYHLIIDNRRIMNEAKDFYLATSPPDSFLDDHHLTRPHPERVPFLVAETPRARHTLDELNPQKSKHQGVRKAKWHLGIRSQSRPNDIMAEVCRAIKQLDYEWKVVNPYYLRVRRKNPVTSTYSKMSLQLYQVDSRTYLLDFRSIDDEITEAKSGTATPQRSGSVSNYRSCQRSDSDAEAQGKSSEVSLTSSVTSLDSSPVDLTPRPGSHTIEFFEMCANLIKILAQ

[9] = biological target: 5'-AMP-activated protein kinase catalytic subunit alpha-1 (Homo sapiens) (UniProt Q13131); conditions: at 1 µM
[10] = biological target: 5'-AMP-activated protein kinase catalytic subunit alpha-2 (Homo sapiens) (UniProt P54646); conditions: at 0.1 µM
Sequence of 5'-AMP-activated protein kinase catalytic subunit alpha-2 (Homo sapiens) (P54646 whole entry, looked up): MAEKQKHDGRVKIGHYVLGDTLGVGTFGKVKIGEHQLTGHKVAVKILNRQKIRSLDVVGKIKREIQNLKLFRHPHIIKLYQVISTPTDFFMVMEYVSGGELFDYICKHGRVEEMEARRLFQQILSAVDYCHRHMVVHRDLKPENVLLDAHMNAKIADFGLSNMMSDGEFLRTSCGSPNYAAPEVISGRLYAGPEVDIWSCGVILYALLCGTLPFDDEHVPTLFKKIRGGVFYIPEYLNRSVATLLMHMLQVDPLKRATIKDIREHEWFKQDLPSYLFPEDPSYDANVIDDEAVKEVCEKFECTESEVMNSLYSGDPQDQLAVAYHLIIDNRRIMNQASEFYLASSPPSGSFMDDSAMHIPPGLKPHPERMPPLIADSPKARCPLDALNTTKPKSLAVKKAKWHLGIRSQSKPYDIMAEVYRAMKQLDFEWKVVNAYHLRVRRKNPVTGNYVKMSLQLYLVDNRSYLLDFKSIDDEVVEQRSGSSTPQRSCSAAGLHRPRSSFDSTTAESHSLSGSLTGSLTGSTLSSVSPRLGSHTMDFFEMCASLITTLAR

[11] = biological target: 5'-AMP-activated protein kinase catalytic subunit alpha-2 (Homo sapiens) (UniProt P54646); conditions: at 1 µM
[12] = biological target: T4, NUAK family SNF1-like kinase 1 (Homo sapiens) (UniProt O60285); conditions: at 0.1 µM
T4 sequence (whole entry): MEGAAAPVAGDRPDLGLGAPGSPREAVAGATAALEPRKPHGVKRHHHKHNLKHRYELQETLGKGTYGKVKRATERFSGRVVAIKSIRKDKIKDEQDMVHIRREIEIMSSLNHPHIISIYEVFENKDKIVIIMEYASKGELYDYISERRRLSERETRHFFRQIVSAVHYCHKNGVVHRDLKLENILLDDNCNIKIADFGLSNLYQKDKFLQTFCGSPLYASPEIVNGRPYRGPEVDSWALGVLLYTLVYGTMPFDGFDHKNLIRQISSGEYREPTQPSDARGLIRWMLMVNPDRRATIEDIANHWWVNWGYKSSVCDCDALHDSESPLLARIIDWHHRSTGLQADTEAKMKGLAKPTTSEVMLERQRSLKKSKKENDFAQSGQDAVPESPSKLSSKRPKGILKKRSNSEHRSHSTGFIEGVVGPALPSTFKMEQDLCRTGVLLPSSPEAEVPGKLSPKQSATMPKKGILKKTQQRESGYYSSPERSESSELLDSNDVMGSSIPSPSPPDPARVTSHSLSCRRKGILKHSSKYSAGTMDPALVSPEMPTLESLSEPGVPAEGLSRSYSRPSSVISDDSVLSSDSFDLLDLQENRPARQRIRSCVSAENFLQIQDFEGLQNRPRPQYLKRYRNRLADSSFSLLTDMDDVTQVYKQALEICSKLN

[13] = biological target: T4, NUAK family SNF1-like kinase 1 (Homo sapiens); conditions: at 1 µM
[14] = biological target: T5, Serine/threonine-protein kinase BRSK1 (Homo sapiens) (UniProt Q8TDC3); conditions: at 0.1 µM
T5 sequence (whole entry): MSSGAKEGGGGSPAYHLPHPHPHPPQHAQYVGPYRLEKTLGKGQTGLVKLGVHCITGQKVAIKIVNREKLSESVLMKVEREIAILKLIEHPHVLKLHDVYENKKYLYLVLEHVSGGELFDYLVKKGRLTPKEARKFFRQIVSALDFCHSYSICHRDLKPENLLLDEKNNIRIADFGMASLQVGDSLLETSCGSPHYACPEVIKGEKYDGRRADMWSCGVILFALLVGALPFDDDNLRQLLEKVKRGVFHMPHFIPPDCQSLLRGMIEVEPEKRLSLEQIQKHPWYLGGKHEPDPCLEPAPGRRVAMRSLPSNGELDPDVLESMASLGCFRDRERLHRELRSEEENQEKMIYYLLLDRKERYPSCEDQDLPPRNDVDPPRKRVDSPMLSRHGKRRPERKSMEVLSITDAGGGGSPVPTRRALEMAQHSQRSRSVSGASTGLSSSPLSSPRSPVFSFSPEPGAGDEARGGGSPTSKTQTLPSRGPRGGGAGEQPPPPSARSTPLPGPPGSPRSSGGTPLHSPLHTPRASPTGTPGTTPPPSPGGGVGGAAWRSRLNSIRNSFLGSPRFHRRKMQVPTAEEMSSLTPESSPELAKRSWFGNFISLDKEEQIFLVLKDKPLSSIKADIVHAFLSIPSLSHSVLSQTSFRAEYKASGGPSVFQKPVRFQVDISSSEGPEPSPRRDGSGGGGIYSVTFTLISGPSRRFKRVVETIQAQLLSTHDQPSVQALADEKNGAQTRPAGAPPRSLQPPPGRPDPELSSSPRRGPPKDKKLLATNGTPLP

[15] = biological target: T5, Serine/threonine-protein kinase BRSK1 (Homo sapiens); conditions: at 1 µM
[16] = biological target: T6, Serine/threonine-protein kinase BRSK2 (Homo sapiens) (UniProt Q8IWQ3); conditions: at 0.1 µM
T6 sequence (whole entry): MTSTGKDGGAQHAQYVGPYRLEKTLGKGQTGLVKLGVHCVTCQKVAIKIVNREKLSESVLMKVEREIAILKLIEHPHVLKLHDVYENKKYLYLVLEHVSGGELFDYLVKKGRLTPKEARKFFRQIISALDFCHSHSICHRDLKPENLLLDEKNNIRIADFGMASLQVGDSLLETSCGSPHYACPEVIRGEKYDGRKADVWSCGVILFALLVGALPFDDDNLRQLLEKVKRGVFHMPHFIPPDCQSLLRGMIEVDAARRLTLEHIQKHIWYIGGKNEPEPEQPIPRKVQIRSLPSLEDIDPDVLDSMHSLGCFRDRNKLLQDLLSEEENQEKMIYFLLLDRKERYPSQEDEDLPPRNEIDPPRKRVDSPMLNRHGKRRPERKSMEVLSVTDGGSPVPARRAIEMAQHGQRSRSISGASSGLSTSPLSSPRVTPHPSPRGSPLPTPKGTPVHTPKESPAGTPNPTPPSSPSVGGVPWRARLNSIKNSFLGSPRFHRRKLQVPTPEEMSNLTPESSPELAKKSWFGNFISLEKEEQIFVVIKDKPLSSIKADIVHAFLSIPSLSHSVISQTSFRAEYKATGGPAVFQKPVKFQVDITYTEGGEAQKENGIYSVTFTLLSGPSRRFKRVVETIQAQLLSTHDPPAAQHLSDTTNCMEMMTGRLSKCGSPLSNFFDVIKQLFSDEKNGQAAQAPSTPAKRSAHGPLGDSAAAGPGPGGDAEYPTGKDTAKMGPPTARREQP

[17] = biological target: T6, Serine/threonine-protein kinase BRSK2 (Homo sapiens); conditions: at 1 µM
[18] = biological target: Calcium/calmodulin-dependent protein kinase type 1D (Homo sapiens) (UniProt Q8IU85); conditions: at 0.1 µM
Sequence of Calcium/calmodulin-dependent protein kinase type 1D (Homo sapiens) (Q8IU85 whole entry, looked up): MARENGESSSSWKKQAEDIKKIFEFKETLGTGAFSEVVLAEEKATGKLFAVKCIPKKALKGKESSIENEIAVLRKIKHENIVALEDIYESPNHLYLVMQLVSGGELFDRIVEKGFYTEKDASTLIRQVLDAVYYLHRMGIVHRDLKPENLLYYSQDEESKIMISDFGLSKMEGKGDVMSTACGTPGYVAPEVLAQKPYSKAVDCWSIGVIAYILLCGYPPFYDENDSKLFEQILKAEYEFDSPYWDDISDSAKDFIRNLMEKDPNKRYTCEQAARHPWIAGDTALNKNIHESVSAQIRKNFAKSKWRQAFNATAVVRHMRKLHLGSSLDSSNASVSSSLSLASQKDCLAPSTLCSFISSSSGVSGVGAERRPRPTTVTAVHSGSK

[19] = biological target: Calcium/calmodulin-dependent protein kinase type 1D (Homo sapiens) (UniProt Q8IU85); conditions: at 1 µM
[20] = biological target: Calcium/calmodulin-dependent protein kinase type II subunit alpha (Homo sapiens) (UniProt Q9UQM7); conditions: at 0.1 µM;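 further: reported values are averages (mean inhibition of CAMK2A)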
Sequence of Calcium/calmodulin-dependent protein kinase type II subunit alpha (Homo sapiens) (Q9UQM7 whole entry): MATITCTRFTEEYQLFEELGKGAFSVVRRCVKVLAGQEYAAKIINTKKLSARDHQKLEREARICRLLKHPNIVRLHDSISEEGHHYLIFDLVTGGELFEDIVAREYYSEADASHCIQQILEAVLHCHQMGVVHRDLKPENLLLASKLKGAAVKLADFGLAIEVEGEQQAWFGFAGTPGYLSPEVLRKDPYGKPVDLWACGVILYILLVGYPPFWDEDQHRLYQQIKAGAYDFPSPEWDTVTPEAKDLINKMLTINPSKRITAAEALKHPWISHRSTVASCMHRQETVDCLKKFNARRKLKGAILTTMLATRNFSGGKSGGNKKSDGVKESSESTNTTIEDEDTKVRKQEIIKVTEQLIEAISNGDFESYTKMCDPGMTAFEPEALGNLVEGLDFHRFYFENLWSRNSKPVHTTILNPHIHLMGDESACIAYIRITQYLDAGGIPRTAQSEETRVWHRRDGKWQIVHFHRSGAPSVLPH

Sequence of Ribosomal protein S6 kinase alpha-6 (Homo sapiens) (Q9UK32 whole entry): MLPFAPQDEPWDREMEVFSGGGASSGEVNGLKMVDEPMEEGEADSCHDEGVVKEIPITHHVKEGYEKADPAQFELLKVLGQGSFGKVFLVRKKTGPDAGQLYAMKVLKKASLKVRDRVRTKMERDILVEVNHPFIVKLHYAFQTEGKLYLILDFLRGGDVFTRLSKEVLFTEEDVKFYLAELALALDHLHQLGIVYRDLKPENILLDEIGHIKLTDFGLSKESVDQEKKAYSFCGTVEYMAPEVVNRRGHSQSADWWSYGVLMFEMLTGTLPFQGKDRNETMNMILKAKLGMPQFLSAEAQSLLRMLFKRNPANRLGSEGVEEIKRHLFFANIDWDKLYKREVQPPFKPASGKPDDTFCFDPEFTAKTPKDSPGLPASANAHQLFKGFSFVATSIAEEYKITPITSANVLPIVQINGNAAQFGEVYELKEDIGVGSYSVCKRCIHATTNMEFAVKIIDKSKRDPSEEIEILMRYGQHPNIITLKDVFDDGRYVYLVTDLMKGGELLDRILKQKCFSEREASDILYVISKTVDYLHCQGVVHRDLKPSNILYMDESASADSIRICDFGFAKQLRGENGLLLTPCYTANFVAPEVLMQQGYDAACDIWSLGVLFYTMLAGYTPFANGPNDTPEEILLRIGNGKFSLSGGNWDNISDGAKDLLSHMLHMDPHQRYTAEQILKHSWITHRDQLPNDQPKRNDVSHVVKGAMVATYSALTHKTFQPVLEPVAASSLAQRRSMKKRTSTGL

Structure (SMILES)	inhibition [1] [%]	inhibition [2] [%]	inhibition [3] [%]	inhibition [4] [%]	inhibition [5] [%]	inhibition [6] [%]	inhibition [7] [%]	inhibition [8] [%]	inhibition [9] [%]	inhibition [10] [%]	inhibition [11] [%]	inhibition [12] [%]	inhibition [13] [%]	inhibition [14] [%]	inhibition [15] [%]	inhibition [16] [%]	inhibition [17] [%]	inhibition [18] [%]	inhibition [19] [%]	inhibition [20] [%]
CCn1c(-c2nonc2N)nc2c(C#CC(C)(C)O)ncc(OC3CCNCC3)c21	5.51	2.06	4.36	5.71	16.4	11.2	53.4	40.5	82.6	12.1	43.3	6.16	42.9	1.45	10.5	2.8	19.2	1.83	8.97	3.85
CCN(CC)S(=O)(=O)c1ccc(OC)c(Nc2ncc(-c3ccccc3)o2)c1	2.89	-0.03	3.29	0.96	1.93	4.69	0.56	1.56	3.48	-5.76	0.95	5.96	3.38	-0.07	0.94	3.36	6.08	0.13	-0.06	3.02
O=S(=O)(CCNCc1ccc(-c2ccc3ncnc(Nc4ccc(OCc5cccc(F)c5)c(Cl)c4)c3c2)o1)c1ccccc1	1.81	4.12	4.02	4.25	7.28	6.67	5.71	7.7	5.94	3.89	4.37	0.36	2.65	-0.02	4.07	3.29	3.94	1.31	1.55	4.23
